Measured values published in PMC8384837, “Expanding the binding specificity for RNA recognition by a PUF domain”.

Tests used:
Assay in all cases: yeast three-hybrid, YBZ-1, SC-Leu-His + 0.5 mM 3-AT, 4 days
Conditions in all cases: tags: N-Gal4 AD-HA kept; label: inside an RPR1-promoter hybrid RNA with tandem MS2 sites; ssRNA
PUM1 PUF domain R4-LHS = PUM1 PUF domain R4-LHS (Homo sapiens, UniProt Q14671 828-1176, N971L;Q975S)
Method in brief: (§1)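 Matching RNA elements and Pumilio-1 PUF domain libraries, randomized at the three base-contacting residues of every repeat, were co-expressed from a centromeric plasmid in strain YBZ-1 (LexA–MS2 coat fusion, HIS3 reporter). The repeat regions were PCR-amplified and Illumina-sequenced from cells grown four days on SC-Leu (input) or SC-Leu-His + 0.5 mM 3-AT (selection). The interaction score is the log change in variant frequency from input to selection. It is computed in log2, with a pseudocount of 1 for absent variants.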

PUM1 PUF domain R8-MYW = PUM1 PUF domain R8-MYW (Homo sapiens, UniProt Q14671 828-1176, N1122M;Q1126W)
Method in brief: as §1

PUM1 PUF domain R1-RMQ = PUM1 PUF domain R1-RMQ (Homo sapiens, UniProt Q14671 828-1176, S863R;R864M)
Method in brief: as §1

PUM1 PUF domain R6-TWV = target: T1, PUM1 PUF domain R6-TWV (Homo sapiens, UniProt Q14671 828-1176, N1043T;Y1044W;Q1047V)
T1 sequence: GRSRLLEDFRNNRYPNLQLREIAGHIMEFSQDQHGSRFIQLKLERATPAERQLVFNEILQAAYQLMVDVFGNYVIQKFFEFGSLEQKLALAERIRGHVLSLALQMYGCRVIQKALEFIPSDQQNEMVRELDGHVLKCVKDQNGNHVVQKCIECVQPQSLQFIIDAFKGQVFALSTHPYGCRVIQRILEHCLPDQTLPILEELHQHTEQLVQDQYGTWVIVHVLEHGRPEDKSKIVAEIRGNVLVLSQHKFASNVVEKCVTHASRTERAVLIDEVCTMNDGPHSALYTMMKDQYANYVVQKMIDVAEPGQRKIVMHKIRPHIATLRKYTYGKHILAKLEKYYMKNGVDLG
Method in brief: as §1

PUM1 PUF domain R5-KGW = PUM1 PUF domain R5-KGW (Homo sapiens, UniProt Q14671 828-1176, C1007K;R1008G;Q1011W)
Method in brief: as §1

PUM1 PUF domain R5-RYK = PUM1 PUF domain R5-RYK (Homo sapiens, UniProt Q14671 828-1176, C1007R;R1008Y;Q1011K)
Method in brief: as §1

PUM1 PUF domain R5-SLH = PUM1 PUF domain R5-SLH (Homo sapiens, UniProt Q14671 828-1176, C1007S;R1008L;Q1011H)
Method in brief: as §1

PUM1 PUF domain R3-ERS = PUM1 PUF domain R3-ERS (Homo sapiens, UniProt Q14671 828-1176, C935E;Q939S)
Method in brief: as §1

GGCUAGAACUAGUGGAUCCCCCGGCGCCCGGCGGCUCGAGCCCGGGUAAGUGUAUAUAGUCUGCAUGCCGCCGGGCGCCAUGCCUGCAGGUCGACUCUAGAAAACAUG
binding signal (PUM1 PUF domain R4-LHS): 3.86 log2 enrichment (interaction score)

GGCUAGAACUAGUGGAUCCCCCGGCGCCCGGCGGCUCGAGCCCGGGUAAGCGUAAAUAGUCUGCAUGCCGCCGGGCGCCAUGCCUGCAGGUCGACUCUAGAAAACAUG
binding signal (PUM1 PUF domain R8-MYW): 2.44 log2 enrichment (interaction score)

GGCUAGAACUAGUGGAUCCCCCGGCGCCCGGCGGCUCGAGCCCGGGUAAGUGUAAAUCGUCUGCAUGCCGCCGGGCGCCAUGCCUGCAGGUCGACUCUAGAAAACAUG
binding signal (PUM1 PUF domain R1-RMQ): 5.34 log2 enrichment (interaction score)

GGCUAGAACUAGUGGAUCCCCCGGCGCCCGGCGGCUCGAGCCCGGGUAAGUGAAAAUAGUCUGCAUGCCGCCGGGCGCCAUGCCUGCAGGUCGACUCUAGAAAACAUG
binding signal (PUM1 PUF domain R6-TWV): 2.6 log2 enrichment (interaction score)

GGCUAGAACUAGUGGAUCCCCCGGCGCCCGGCGGCUCGAGCCCGGGUAAGUGUCAAUAGUCUGCAUGCCGCCGGGCGCCAUGCCUGCAGGUCGACUCUAGAAAACAUG
binding signal (PUM1 PUF domain R5-KGW): 3.14 log2 enrichment (interaction score)
binding signal (PUM1 PUF domain R5-RYK): 4.4 log2 enrichment (interaction score)

GGCUAGAACUAGUGGAUCCCCCGGCGCCCGGCGGCUCGAGCCCGGGUAAGUGUGAAUAGUCUGCAUGCCGCCGGGCGCCAUGCCUGCAGGUCGACUCUAGAAAACAUG
binding signal (PUM1 PUF domain R5-SLH): 3.2 log2 enrichment (interaction score)

GGCUAGAACUAGUGGAUCCCCCGGCGCCCGGCGGCUCGAGCCCGGGUAAGUGUAAAUAGUCUGCAUGCCGCCGGGCGCCAUGCCUGCAGGUCGACUCUAGAAAACAUG
binding signal (PUM1 PUF domain R5-RYK): 3.8 log2 enrichment (interaction score)

GGCUAGAACUAGUGGAUCCCCCGGCGCCCGGCGGCUCGAGCCCGGGUAAGUGUAAGUAGUCUGCAUGCCGCCGGGCGCCAUGCCUGCAGGUCGACUCUAGAAAACAUG
binding signal (PUM1 PUF domain R3-ERS): 2.54 log2 enrichment (interaction score)
